From PMC5540273 (PLoS ONE, 2017)

test system: CDKL3; conditions: concentration: 1 μM, replicates: in singlicate; n = 1
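Also: KINOMEscan kinase panel screen.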

Row | Structure (SMILES) | %Inh
1 | COc1cc(Nc2nccc(N3CCC(NC(=O)C4COc5ccccc5O4)C3)n2)cc(OC)c1OC (stereo not drawn) [GSK1379761] | 0%
2 | CC(C)(C)c1ccc(C(=O)Nc2cn3cc(-c4ccccc4)ccc3n2)cc1 | 0%
3 | CN1C(=O)C(Nc2ccccc2)=C(c2ccccc2)C1=O [SB-300079] | 19%
4 | CCC(=O)c1c(-c2ccccc2)c2cc(Cl)ccc2c(=O)n1Cc1ccc(C(=O)O)cc1 | 0%
5 | CCS(=O)c1ccc(-c2coc3ccc(-c4nnc(C)o4)cc23)cc1 (stereo not drawn) | 0%
6 | COc1cc(Nc2nccc(N3CCC(NC(=O)C(C)c4ccc(Cl)cc4)C3)n2)cc(OC)c1OC (stereo not drawn) [GSK1379757] | 0%
7 | COc1cccc(-n2cnc3c(N)ncnc32)c1 [SKF-97416] | 0%
8 | OCCCNc1nccc(-c2c(-c3cccc(C(F)(F)F)c3)nn3cc(C(F)(F)F)ccc23)n1 [GW630813] | 0%
9 | COc1cc2nccc(Nc3cccc(Oc4ccccc4)c3)c2cc1OC.Cl [GW284543] | 0%
10 | CN(C)c1cc(-c2ccc3c(N)n[nH]c3c2)nc(N)n1 [GSK2219329] | 0%
11 | Cl.NS(=O)(=O)c1cccc(Nc2cc(-c3ccc(F)cc3)n[nH]2)c1 [GW824645] | 1%
12 | Nc1nc(N)c2nc(-c3ccccc3)[nH]c2n1 [SKF-12778] | 2%
13 | COc1cc2ncn(-c3cc(OCc4ccc(S(C)(=O)=O)cc4)c(C(N)=O)s3)c2cc1OC [GW869979] | 0%
14 | COc1ccc(-c2cc3c(C)nc(N)nc3n([C@H]3CC[C@H](OCCO)CC3)c2=O)cn1 | 29%
15 | CCn1c(-c2nonc2N)nc2ccccc21 [SB-693162/GW549034] | 3%
16 | COc1cc2ncn(-c3cc(OCCCc4ccccc4)c(C(N)=O)s3)c2cc1OC [GSK205189] | 0%
17 | COc1ccc(CNC(=O)NC2CCN(c3ccnc(Nc4ccc(F)cc4)n3)C2)cc1 (stereo not drawn) [GSK1379706] | 0%
18 | Cc1ccccc1COc1cc(-n2cnc3cc(Cl)ccc32)sc1C(N)=O [GW813349] | 23%
19 | Nc1n[nH]c2nnc(-c3ccccc3)c(-c3ccccc3)c12 [GW554060] | 0%
20 | Cc1nnc(-c2ccc3ncn(-c4ccc(S(C)=O)cc4)c3c2)o1 (stereo not drawn) | 2%
21 | CCc1ccc(-c2ccc3c(c2)-c2nn(C)cc2S(=O)(=O)N3C)cc1 | 0%
22 | Cc1c(Cn2c(C)nn3c(=O)cc(N4CCO[C@H](C)C4)nc23)cccc1C(F)(F)F [GSK2373690] | 0%
23 | CCc1nc(-c2cccc(C)c2)c(-c2ccncc2)s1 | 7%

test system: CDKL5; conditions: concentration: 1 μM, replicates: in singlicate; n = 1

Row | Structure (SMILES) | %Inh
24 | Nc1nccc2scc(-c3ccc4c(c3)CCN4C(=O)Cc3ccccc3)c12 [GSK2576924] | 0%
25 | CCC(=O)c1c(-c2ccccc2)c2cc(Cl)ccc2c(=O)n1Cc1cc(S(C)(=O)=O)n(CC(F)F)n1 | 8%
26 | O=c1cc(N2CCOCC2)nc2n(Cc3ccc(F)c(Cl)c3)ccn12 [GSK2297099] | 10%
27 | Fc1cccc(CSc2nnc(-c3ccc4c(c3)CCO4)o2)c1 | 16%
28 | Cc1cccc(-c2nc(Nc3ccc4c(cnn4C)c3)c3ccccc3n2)n1 [GW876731] | 0%
29 | COc1cccc(C2=C(Nc3cccc(C(=O)O)c3)C(=O)NC2=O)c1 [SB-390770] | 0%
30 | Nc1ncnc2c1ncn2-c1cccc2ccccc12 [SKF-97184] | 3%
31 | Nc1ncnc2c1ncn2-c1ccc(Cl)cc1 [AH2635] | 0%
32 | COc1cc2ncn(-c3cc(OCc4ccncc4)c(C(N)=O)s3)c2cc1OC [GSK336313] | 2%
33 | Cl.c1ccc(Cn2cnc3cc(Nc4ncnc5ccccc45)ccc32)cc1 [GW272142] | 0%
34 | C[C@@H]1CC[C@H](C(=O)NC2CCCCC2)CN1c1cc(-c2ccc3c(N)n[nH]c3c2)nc(N)n1 [GSK2291363] | 4%
35 | Nc1n[nH]c2ncc(-c3ccccc3)cc12 [SB-517081] | 0%
36 | CN1C(=O)C(Nc2cc(Cl)c(O)c(Cl)c2)=C(c2ccc(Cl)cc2)C1=O [SB-404321] | 0%
37 | COc1ccc(-c2cc3c(C)nc(N)nc3n([C@H]3CC[C@H](O)CC3)c2=O)cn1 | 0%
38 | COc1cc(Nc2nccc(N3CCC(NC(=O)C4COc5ccccc5O4)C3)n2)cc(OC)c1OC (stereo not drawn) [GSK1379761] | 0%
39 | CC(C)(C)c1ccc(C(=O)Nc2cn3cc(-c4ccccc4)ccc3n2)cc1 | 0%
40 | CN1C(=O)C(Nc2ccccc2)=C(c2ccccc2)C1=O [SB-300079] | 0%
41 | CCC(=O)c1c(-c2ccccc2)c2cc(Cl)ccc2c(=O)n1Cc1ccc(C(=O)O)cc1 | 0%
42 | CCS(=O)c1ccc(-c2coc3ccc(-c4nnc(C)o4)cc23)cc1 (stereo not drawn) | 0%

Row | Structure (SMILES) | %Inh
43 | COc1cc(Nc2nccc(N3CCC(NC(=O)C(C)c4ccc(Cl)cc4)C3)n2)cc(OC)c1OC (stereo not drawn) [GSK1379757] | 0%
44 | COc1cccc(-n2cnc3c(N)ncnc32)c1 [SKF-97416] | 14%
45 | OCCCNc1nccc(-c2c(-c3cccc(C(F)(F)F)c3)nn3cc(C(F)(F)F)ccc23)n1 [GW630813] | 11%
46 | COc1cc2nccc(Nc3cccc(Oc4ccccc4)c3)c2cc1OC.Cl [GW284543] | 0%
47 | CN(C)c1cc(-c2ccc3c(N)n[nH]c3c2)nc(N)n1 [GSK2219329] | 0%
48 | Cl.NS(=O)(=O)c1cccc(Nc2cc(-c3ccc(F)cc3)n[nH]2)c1 [GW824645] | 0%
49 | Nc1nc(N)c2nc(-c3ccccc3)[nH]c2n1 [SKF-12778] | 4%
50 | COc1cc2ncn(-c3cc(OCc4ccc(S(C)(=O)=O)cc4)c(C(N)=O)s3)c2cc1OC [GW869979] | 15%
51 | COc1ccc(-c2cc3c(C)nc(N)nc3n([C@H]3CC[C@H](OCCO)CC3)c2=O)cn1 | 0%
52 | CCn1c(-c2nonc2N)nc2ccccc21 [SB-693162/GW549034] | 25%
53 | COc1cc2ncn(-c3cc(OCCCc4ccccc4)c(C(N)=O)s3)c2cc1OC [GSK205189] | 2%
54 | COc1ccc(CNC(=O)NC2CCN(c3ccnc(Nc4ccc(F)cc4)n3)C2)cc1 (stereo not drawn) [GSK1379706] | 0%
55 | Cc1ccccc1COc1cc(-n2cnc3cc(Cl)ccc32)sc1C(N)=O [GW813349] | 2%
56 | Nc1n[nH]c2nnc(-c3ccccc3)c(-c3ccccc3)c12 [GW554060] | 0%
57 | Cc1nnc(-c2ccc3ncn(-c4ccc(S(C)=O)cc4)c3c2)o1 (stereo not drawn) | 0%
58 | CCc1ccc(-c2ccc3c(c2)-c2nn(C)cc2S(=O)(=O)N3C)cc1 | 0%
59 | Cc1c(Cn2c(C)nn3c(=O)cc(N4CCO[C@H](C)C4)nc23)cccc1C(F)(F)F [GSK2373690] | 7%
60 | CCc1nc(-c2cccc(C)c2)c(-c2ccncc2)s1 | 0%
